Hits are enriched below; roughly 1.7% of the tested compounds scored in any of these assays.
GLP1R inv ag – GLP-1 receptor (human) inverse agonism; AID 624417; HEK293 GLP-1R CRE-luciferase, luminescence, 24 h; GLP-1R form is constitutively active; P43220; Potency, µM (series often up to 38.3 µM), hits mostly inhibitors; actives 1.6% (n = 410,000); note: nearly all actives have a fitted effect of over 55% in size
Target sequence (P43220 whole entry, looked up): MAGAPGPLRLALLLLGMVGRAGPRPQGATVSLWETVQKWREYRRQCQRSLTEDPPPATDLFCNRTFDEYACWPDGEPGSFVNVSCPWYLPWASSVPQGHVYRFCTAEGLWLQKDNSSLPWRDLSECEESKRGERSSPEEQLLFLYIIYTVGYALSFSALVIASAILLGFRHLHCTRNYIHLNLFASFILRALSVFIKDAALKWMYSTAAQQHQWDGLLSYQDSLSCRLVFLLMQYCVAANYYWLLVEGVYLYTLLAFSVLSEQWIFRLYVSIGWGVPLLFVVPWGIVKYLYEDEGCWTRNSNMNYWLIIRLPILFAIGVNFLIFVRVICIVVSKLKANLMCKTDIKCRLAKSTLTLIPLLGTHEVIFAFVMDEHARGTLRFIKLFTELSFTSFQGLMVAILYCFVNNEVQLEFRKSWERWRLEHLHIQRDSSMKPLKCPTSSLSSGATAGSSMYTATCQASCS
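Using stably transfected HEK293 (constitutively active GLP-1R, cAMP-luciferase reporter), compounds were incubated 24 hr and luciferase measured by luminescence.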
GLP1R ag – activates the human GLP-1 receptor | P43220 | HEK293 GLP-1R CRE-luciferase, luminescence, 4-6 h; cells express a hypersensitive GLP-1R form | Potency, µM (doses to about 45.6 µM), usual class: activators | actives 0.007% (n = 380,000) | AID 624172
GLP1R cytotox – cytotoxicity in counter-screen for GLP-1R inverse agonists | HEK293 cAMP-luciferase reporter cells, luminescence, 24 h | AID 624418 | Potency, µM (top dose mostly 38.3 µM), most hits filed as inhibitors | actives 0.13% (n = 410,000);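 note: loss of luciferase light is scored as toxicity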
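Cells in DMEM/10% Nu serum/1% pen-strep, 1536-well format. Pre-incubated 12 h, dosed with 23 nL compound, incubated a further 24 h. Luciferase detection, 12 min at room temp, luminescence.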
Hits are given with their value. Calls come from the whole dose curve; as a rule, active = well fitted curve in the direction sought with a large enough effect; inconclusive = small, poorly fitted or top-dose-only effect, or another doubt; inactive = no such curve, though single readings can be large; an effect the other way counts as inactive or inconclusive.

What do the screens show for `Cc1ccc(Cl)cc1-n1ncc2c(NCCc3ccccc3)ncnc21`?
GLP1R inv ag: inconclusive; GLP1R cytotox: inactive

How did CN(C)C(=O)OCc1c(-c2ccccc2)ncc2ccccc12 do in these assays?
GLP1R inv ag: inactive; GLP1R ag: inactive; GLP1R cytotox: inactive

How did Cc1cccc(N2CCN(CCNC(=O)Nc3ccc(Cl)cc3)CC2)c1C do in these assays?
GLP1R inv ag: inactive; GLP1R cytotox: inactive

Results for CC1Cc2ccccc2N1C(=S)NC(=O)c1cccc(Br)c1 (stereo not given) ?
GLP1R inv ag: inconclusive; GLP1R ag: inactive; GLP1R cytotox: inconclusive

What do the screens show for `COc1ccc(-c2nn(-c3ccccc3)cc2/C=N/Nc2ccc3ccccc3n2)cc1OC`?
GLP1R inv ag: inconclusive; GLP1R ag: inactive; GLP1R cytotox: 13µM

What do the screens show for `CN(CC(=O)NC(=O)NCc1ccccc1)Cc1cccc(Cl)c1Cl`?
GLP1R inv ag: 10µM; GLP1R ag: inactive; GLP1R cytotox: inactive

How did Cc1ccc(NC(=O)NC(C)c2c(-n3cccc3)sc(C)c2C)cc1F (stereo not given) do in these assays?
GLP1R inv ag: inconclusive; GLP1R cytotox: inactive

Results for CSc1ncc(Cl)c(C(=O)N(Cc2ccc(N(C)C)cc2)Cc2ccco2)n1 ?
GLP1R inv ag: inconclusive; GLP1R cytotox: inactive

How did COC(=O)c1ccc(C2c3[nH]c4ccccc4c3C[C@H]3C(=O)N(C4CCN(Cc5ccccc5)CC4)CC(=O)N23)cc1 (stereo not given in full) do in these assays?
GLP1R inv ag: 10µM; GLP1R ag: inactive; GLP1R cytotox: inactive

Results for COc1ccc(NC(=O)CCC(=O)c2cccs2)cc1S(=O)(=O)Nc1ccc(Cl)cc1 ?
GLP1R inv ag: inconclusive; GLP1R ag: inactive; GLP1R cytotox: inconclusive

How did O=C(c1ccc(Br)s1)N1CCN(Cc2ccc3c(c2)OCO3)CC1 do in these assays?
GLP1R inv ag: inconclusive; GLP1R ag: inactive; GLP1R cytotox: inactive

How did CCN(c1ccccc1)c1nnc(NC(=O)Nc2ccc(Br)cc2F)s1 do in these assays?
GLP1R inv ag: inactive; GLP1R cytotox: inactive

Results for CCOC(=O)N1CCN(C(=O)C[C@@H]2C[C@@]3(C(=O)OC)CCCCC=C3N(Cc3ccc(Cl)cc3Cl)C2=O)CC1 ?
GLP1R inv ag: 11µM; GLP1R ag: inactive; GLP1R cytotox: inactive

How did CC1(C)OC(=O)C2=C(C[C@@H](CCc3ccccc3)O[C@H]2CCc2cccc(Cl)c2)O1 do in these assays?
GLP1R inv ag: inactive; GLP1R ag: inactive; GLP1R cytotox: inactive

Results for COc1cccc(NC(=O)Cc2csc(NC(=O)Nc3ccccc3OC)n2)c1 ?
GLP1R inv ag: 10µM; GLP1R ag: inactive; GLP1R cytotox: inconclusive

How did Cc1cc(=O)n2[nH]c(CCC(=O)O)nc2n1 do in these assays?
GLP1R inv ag: inactive; GLP1R ag: inactive; GLP1R cytotox: inactive

Results for Cc1ccccc1OCc1nc2ccccc2n1Cc1ccccc1Cl ?
GLP1R inv ag: 3.55µM; GLP1R cytotox: inactive

What do the screens show for `COc1ccc(NC(=O)C2CCN(S(=O)(=O)c3ccc4c(c3)CCCC(=O)N4)CC2)cc1OC`?
GLP1R inv ag: inactive; GLP1R ag: inactive; GLP1R cytotox: inactive

How did Cc1cc(N2CCN(C)CC2)nc(-c2ccccc2O)n1 do in these assays?
GLP1R inv ag: 4µM; GLP1R ag: inactive; GLP1R cytotox: inactive

What do the screens show for `O=C(NCc1ccc(F)cc1)c1cnc(N2CCOCC2)c2ccccc12`?
GLP1R inv ag: inactive; GLP1R cytotox: inactive

What do the screens show for `CN(C(=O)CCn1c(=S)oc2ccccc21)c1ccc(F)cc1`?
GLP1R inv ag: inactive; GLP1R ag: inactive; GLP1R cytotox: inactive

How did CCOC(=O)C1CCN(C(=O)C2COc3ccccc3C2)CC1 (stereo not given) do in these assays?
GLP1R inv ag: inactive; GLP1R cytotox: inactive

How did CC1Cc2ccccc2N1C(=S)NC(=O)c1ccc(Cl)cc1Cl (stereo not given) do in these assays?
GLP1R inv ag: 10µM; GLP1R ag: inactive; GLP1R cytotox: inconclusive

What do the screens show for `COC(=O)c1c(NC(=O)CSc2nnc(-c3ccco3)n2Cc2ccccc2)sc(C)c1C`?
GLP1R inv ag: 12.6µM; GLP1R ag: inactive; GLP1R cytotox: inactive

How did CC(O)(c1ccc(F)c(F)c1)c1nc(/C=C/c2ccc(C(F)(F)F)cc2)cs1 (stereo not given) do in these assays?
GLP1R inv ag: inconclusive; GLP1R ag: inactive; GLP1R cytotox: inactive

What do the screens show for `CCOC(=O)[C@H](CCc1ccccc1)N[C@H]1CCCN2CCC[C@@H](C(=O)O)N2C1=O`?
GLP1R ag: inactive

Results for COc1ccc(CC(=O)NC(c2ccccc2)c2ccc(C)cc2)c(OC)c1 (stereo not given) ?
GLP1R inv ag: 8.9µM; GLP1R ag: inactive; GLP1R cytotox: inactive

Results for Cc1cccc(N(CC(=O)NCC2CCCO2)C(=O)CCC(=O)Nc2nccs2)c1 (stereo not given) ?
GLP1R inv ag: inactive; GLP1R ag: inactive; GLP1R cytotox: inactive

Screening data: PubChem BioAssay, National Center for Advancing Translational Sciences (NCATS)
